Assay results taken from PubChem BioAssay (EPA / NIEHS).
Active and inactive are the calls of the source. The calls were made as follows: active = hit-call score of the fitted dose curve at least 0.9, where 1 is the maximum; inactive = score below 0.9. Peptide text beside a SMILES is read from it.

Test: CCTE_Shafer_MEA_acute_per_network_burst_spike_number_mean: CCTE's Neural Acute Assay for Average Number of Spikes in a Network Burst, Shafer Lab (AID 2284019)
Protocol: CCTE_Shafer_MEA_acute assay is conducted using Axion Biosystems 48 well microelectrode array (MEA) plates and Maestro recording system. Each well of the MEA plate contains a grid of 16 microelectrodes embedded in the culture surface. Electrically active cells, such as neurons, can be cultured over the electrodes, and electrical activity in these cells can be recorded extracellularly. The spontaneous firing of neurons is captured from each electrode on a microsecond timescale providing both temporally and spatially precise data. […] The CCTE_Shafer_MEA_acute assay uses primary cultures of rat cortical neurons. As these cultures mature over time, neural networks develop functional activity and form cohesive networks in which electrical activity can be highly coordinated. Baseline 40-minute recordings are made on days post-plating 13 or 15, followed by a secondary 40-minute recording after chemical exposure.CCTE_Shafer_MEA_acute_per_network_burst_spike_number_mean is a component of the CCTE_Shafer_MEA_acute assay. It measures the average number of spikes (action potential firings) in a network burst (temporally-clustered group of spikes across multiple electrodes) as the total number of spikes in a network burst divided by the number of network bursts during a recording in a microelectrode array (MEA) using Axion Biosystems Maestro 768 channel amplifier with the AxIS adaptive spike detector. The recordings before and after chemical treatment are used to calculate a percent change in the mean number of spikes in a network burst in each well.Data from the assay component CCTE_Shafer_MEA_acute_per_network_burst_spike_number_mean was analyzed into 1 assay endpoint. This assay endpoint, CCTE_Shafer_MEA_acute_per_network_burst_spike_number_mean, was analyzed in the negative analysis fitting direction relative to DMSO as the negative control and baseline of activity. Using a type of functional reporter, gain or loss-of-signal activity can be used to understand electrical activity.
Spontaneous activity in the cortical cultures was recorded using an Axion Biosystems Maestro 768 channel amplifier and Axion Integrated Studios (AxIS) v1.8 (or later) software. The amplifier recorded from all channels simultaneously (gain = 1200 x; sampling rate = 12.5 kHz/channel): raw signals were filtered with a Butterworth band-pass filter (300-5000 Hz), which filters out slower local field potentials leaving only fast potentials, i.e., "spikes", arising from extracellular currents associated with action potentials (Pine 2006; Wheeler and Nam 2011). On-line spike detection of filtered signals was conducted with the AxIS adaptive spike detector, using a threshold of 8x the root mean squared (rms) noise on each channel. Any electrodes with rms noise levels greater than 5 uV were grounded (e.g., no data were recorded). Once grounded, an electrode was grounded for the duration of the experiment. All recordings were conducted at 37 C. Wells were deemed usable if on the day of the exposure >/= 10 electrodes were active (defined as >/= 5 spikes/min). On DIV 13 or 15, a minimum of three wells from one cortical culture preparation were treated with each compound (0.03-40 uM). Prior to recording baseline activity, each mwMEA plate was placed in the Maestro at 37 C and allowed to sit for 20 min while firing rates stabilized. Baseline activity (40 min) was recorded before the addition of each compound. An additional 40 min of spontaneous activity was recorded in the presence of each compound. Changes in network parameters relative to baseline were assessed following compound treatment.

Row | Compound | outcome | AC50
1 | COC(=O)[C@H](Cc1ccccc1)NC(=O)[C@@H](N)CC(=O)O (H-Asp-Phe-OMe) | inactive | 
2 | CC(CCC(=O)O)(c1ccc(O)cc1)c1ccc(O)cc1 | inactive | 
3 | CC/C=C\CCOC(=O)c1ccccc1O |  | 3 nM (active)
4 | Nc1nc(N)nc(-c2ccccc2)n1 | inactive | 
5 | CCCCCCCCCCCC(=O)N(C)CC(=O)O |  | 613 nM (active)
6 | c1ccc(Nc2cccc3ccccc23)cc1 | inactive | 
7 | CCCC(C)C(=O)OCC (stereo not drawn) | inactive | 
8 | Cc1c(C(=O)c2c[nH]n(C)c2=O)ccc(S(C)(=O)=O)c1C1=NOCC1 | inactive | 
9 | Nc1cccc(N)n1 |  | 45.6 nM (active)
10 | Oc1ccccc1Cc1ccccc1O | inactive | 
11 | C1CNCCN1 | inactive | 
12 | CC1(C)CC(O)CC(C)(C)N1[O] | inactive | 
13 | CC(C)C(=O)OCCc1ccccc1 | inactive | 
